Binding signal data for 15 molecules are collected here from paper PMC12136788.

Sequences and labels used below:
T1: UNK ZnF1-3 (human, UniProt Q9C0B0 31-174)
T1 sequence: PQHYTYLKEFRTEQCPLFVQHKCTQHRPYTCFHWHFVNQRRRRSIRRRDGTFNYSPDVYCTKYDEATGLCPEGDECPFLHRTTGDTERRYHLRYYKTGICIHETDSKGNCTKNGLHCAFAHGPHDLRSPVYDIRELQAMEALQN

B1: chr2:39006174:39006175:+_ENSG00000152147_ENST00000409566|hu_mus|FALSE|FALSE (ssRNA)
RNA: GGGAGUUCUACAGUCCGACGAUCUACUCCUUCUCACAGGCUAUCACUCUCACUUCUUUAUAAACGUAAUCUUCCCAUUCUAAGGGGCUUUUCUUCAUCCAUUCGCUCAUGGUUACCAGUUGCCCAGAUUCUUUCUAGAUGACUCAACAGAGGAUUGAGCAUCA
B2: 8805033_8805153_1671_3pUTR_ENSMUSG00000021147_ENSMUST00000021572|mouse|control|control (ssRNA)
RNA: GGGAGUUCUACAGUCCGACGAUCAACUUGGAGCUAAGGAACAUCAGUGACUUAUUUUUCUUGUAACAGUGCAGGAAUAUUGAUGUUCCACCCAAUAGCUUGCCUAUCGAACCCACAGGUAAAUAGAUUGCAUAUGGGGUGGUCCAACAGAGGAUUGAGCAUCA
B3: chr2:46850943:46850944:+_ENSG00000119878_ENST00000238892|hu_hu|FALSE|FALSE (ssRNA)
RNA: GGGAGUUCUACAGUCCGACGAUCGUAGGCACAGCCCUGGCAGUAAUGAGAACCUGGUUGGUGCACAGAACUUUUACAAAUUCUACAAGUGGAGAACUUAUUCUUUCCAUAUGGAUCAAAUCUUGCUUUUUUUGAAGUCAAAGCCAACAGAGGAUUGAGCAUCA
B4: 72481967_72485090_997_CDS_ENSMUSG00000030516_ENSMUST00000102592|mouse|control|control (ssRNA)
RNA: GGGAGUUCUACAGUCCGACGAUCUGCUGCCAAACUAUCUUGUGAAAUUUCCUUUACAAAUAUAUGGCUGGCCAAUCGAAGACCAUAUUCUUCAUUUUUCCGAGACUUCACCAGUGUGACCUUGGUGGGCUUUGCGGGCUGACUCAACAGAGGAUUGAGCAUCA
B5: chr4:128986876:128986877:-_ENSMUSG00000057236_ENSMUST00000102598|mus_mus|motif|central (ssRNA)
RNA: GGGAGUUCUACAGUCCGACGAUCGAUGGUGAGACAGGUCAACCAAAAUGGAGAUGGCAUCAAACUAUAGUGGUCAAAGACGGACCCCUAAAAAAGCAACUUUUAUCAAGGAUUAAUUUAAUCUUAAAAACAAACACAAACUAGCAACAGAGGAUUGAGCAUCA
B6: chr16:45711415:45711416:-_ENSMUSG00000022658_ENSMUST00000096057|mus_mus|FALSE|FALSE (ssRNA)
RNA: GGGAGUUCUACAGUCCGACGAUCAUUAGGAUACGUUCUGUGAGUCAAGGAGAGAAACUUUUUGGCAAAUAAAUAAAUAAAUAAUCAAACAAACCAAGACCUUAGGGCACAGGAGGUCAGAGAGGAAAGGGAGUCUUUGCAUAGCAACAGAGGAUUGAGCAUCA
B7: chr11:86070927:86070928:-_ENSMUSG00000018068_ENSMUST00000018212|mus_mus|FALSE|FALSE (ssRNA)
RNA: GGGAGUUCUACAGUCCGACGAUCUGGCACCAACAGUGCCGUCGACAGAGCGAGAAUCAGAAUGGGGACACUGCAAAAAAAAAAAAAAAAGUAAAAAGGAAAGGGAAAAAAAAGGGAGAAGCAACCAGGAGAGAGGGGAAAGCACAACAGAGGAUUGAGCAUCA
B8: chr4:88365945:88365946:-_ENSMUSG00000070923_ENSMUST00000094993|mus_mus|motif|central (ssRNA)
RNA: GGGAGUUCUACAGUCCGACGAUCACUUGUAUAGCCAUUUACUAAACAAUAUCAAGCCAAACCAAAAAAAAAAAAGGGUCGGAGUUACCUUUUUGUCUAUUAACUGUAGCAAUAAGGAGAAACAAUACAAGGGGAUGAACAAGACAACAGAGGAUUGAGCAUCA
B9: chr7:97110809:97110810:-_ENSMUSG00000030619_ENSMUST00000107234|mus_mus|FALSE|FALSE (ssRNA)
RNA: GGGAGUUCUACAGUCCGACGAUCACAAGACUUGGAAAGUAUCAAAUCGCCUAACCAUCGCACACAAUCAACAUAAUUCCUAUGUAUGUCUCUGGUAGAAAAGUCAGGAAAGUGGAUUUUCUGGGAAAUAAAUGGCCUGUUAGUCAACAGAGGAUUGAGCAUCA
B10: chr18:46664354:46664355:-_ENSMUSG00000033319_ENSMUST00000036226|mus_hu|FALSE|FALSE (ssRNA)
RNA: GGGAGUUCUACAGUCCGACGAUCGGAAAAAACUGUAGUAGAAAUGGUUAGGACAAACAAUAAAGUAGAAACAGGGGGGAAACUUGAGAAGAGAAGAAAGAAGCAAGAAAAAAAGACUUUCAAUUGUAUAAAAUUCACAAACCACAACAGAGGAUUGAGCAUCA
B11: chrX:71549400:71549401:+_ENSMUSG00000019087_ENSMUST00000019231|mus_hu|mus_mus_mus_hu_False|8_88 (ssRNA)
RNA: GGGAGUUCUACAGUCCGACGAUCGCAGUAGGAAGAGGGAAGCUCUUCAUCCACUGUCGCUGCAGGGUGGGAAAGCAACAACACGGACACCGUCCCACCCUCAACCCCCCCACUGGCACAGGGUCACAUCUGGGUCAUCAAAGACAACAGAGGAUUGAGCAUCA
B12: chr7:141438946:141438947:+_ENSG00000106028_ENST00000265304|hu_mus|hu_hu_hu_mus_True|8_98 (ssRNA)
RNA: GGGAGUUCUACAGUCCGACGAUCGACGAAAUACCUGACAGGUCUUCCUUCGAAACAUGGCUUCUGUUUUUCUUACAACCUAAUCUUUAGGCUUUUCCUAAAGGAAAGAAAGAAAAGAGAAAAAUGAGCAGGGGAUCAACUACACAACAGAGGAUUGAGCAUCA
B13: chr10:112362727:112362728:-_ENSMUSG00000074748_ENSMUST00000099276|mus_mus|FALSE|FALSE (ssRNA)
RNA: GGGAGUUCUACAGUCCGACGAUCGAUCCCAGCAUGCGAUAAUGCCAGGUAGUGGCCCCUGGGCAUGCGAUGGUGGGAACUAAUUUACUGAAGAAAAAAGCACAAACCACAGAAAAUGUAAAGAACCCCUUCCCCCUAUACACACAACAGAGGAUUGAGCAUCA
B14: chrX:71549400:71549401:+_ENSMUSG00000019087_ENSMUST00000019231|mus_hu|mus_mus_mus_hu_False|8_58 (ssRNA)
RNA: GGGAGUUCUACAGUCCGACGAUCGCAGUAGGAAGAGGGAAGCUCUUCAGUCCAGUGCGCUGCAGGGUGGGAAAGCACAACCUAGACCACCGUCCCACCCUCAACCCCCCCACUGGCACAGGGUCACAUCUGGGUCAUCAAAGACAACAGAGGAUUGAGCAUCA
B15: chr3:148802587:148802588:-_ENSG00000071794_ENST00000310053|hu_mus|hu_hu_hu_mus_False|18_58 (ssRNA)
RNA: GGGAGUUCUACAGUCCGACGAUCUCCAACAACUUGUCCUCUCAUAGUUCCAAAUAAAACCAAAUCUUGCUCUUCAUCACUAGUUAGGAAGUCAUCUGGAGGAAUAAUGUCUUGGAAUUCAAAACGUGGCAAGAAAGUUGAGUACAACAGAGGAUUGAGCAUCA

Over roughly 24,000 sequences, “enrichment r” has its median near 0.99; the highest 2% begin near 3.7. The full list was thinned out, with the highest values kept by preference.

In this assay the target is T1, UNK ZnF1-3. As to the kind of experiment: nsRBNS (natural sequence RNA bind-n-seq); RBNS binding buffer (assumed for nsRBNS): 25 mM Tris pH 7.5, 150 mM KCl, 3 mM MgCl2, 0.01% Triton X-100, 500 ug/ml BSA, 20 U/ml SUPERase-In, 4 C; UNK is unkempt and MSI1 is Musashi-1; names of the RNAs are library labels; protein concentration not given here; high values mean tight binding.
B1 came in with a binding signal of 0.786 enrichment R.
On to B2, for which the binding signal worked out at 0.759 enrichment R.
For B3 the value was 0.978 enrichment R; for B4, 0.579 enrichment R.
B5: the binding signal was determined as 4.74 enrichment R.
As to B6, the binding signal amounted to 3.91 enrichment R.
Molecule B7 gave a binding signal of 8.95 enrichment R.
For B8 the value was 1.54 enrichment R; for B9, 1.38 enrichment R; for B10, 5.26 enrichment R.
The molecule B11 gave a binding signal of 1.14 enrichment R.
B12: the binding signal was 0.543 enrichment R.
In turn, B13 came in with a binding signal of 1.77 enrichment R.
For B14 the value was 1.31 enrichment R; for B15, 1.29 enrichment R.
